# Data reported in PubChem BioAssay AID651558 (National Center for Advancing Translational Sciences (NCATS), 2012).
# About 480 (40%) of roughly 1,200 compounds were called active. About 29% were inconclusive and are not listed. Calls follow the shape of the dose curve; as a rule, active = well fitted inhibition curve with a large enough effect; inconclusive = small, poorly fitted or top-dose-only effect; inactive = no such curve, though single readings can be large or run the other way. This is one part of the list.
# Assay: qHTS Assay to Find Inhibitors of Chronic Active B-Cell Receptor Signaling: Hit Validation in Primary Screen; also: nearly all actives have a fitted effect of over 75% in size
# Settings: ABC-DLBCL IkB-luc/CBR ratio luminescence, 4 h; series mostly up to 46.1 µM
# Outline: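 Concentration series (3 nM to 46 uM) tested on TMD8 cells induced with doxycycline for 4 h. Filter-corrected green (IkBa fusion) over red (unfused) luciferase signal; Data were normalised to 10 uM MG-132 and untreated cell wells.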
# Potency is read from the fitted curve at half-maximal effect.
row,Compound,Potency
1,N#CC1=C(N)OC2=C(CCc3ccccc32)C1c1ccccc1 (stereo not drawn),2.59 µM (active)
2,CCOc1ccc2[nH]c(C(=O)N/N=C/c3ccc(OC)cc3)cc2c1,2.91 µM (active)
3,CCOc1ccc(N(CC(=O)Nc2ccccc2OCC)S(=O)(=O)c2c(C)noc2C)cc1,2.91 µM (active)
4,CC1(CCc2ccc(O)cc2)NC(=O)NC1=O (stereo not drawn),inactive
5,COc1ccc(NS(=O)(=O)c2cc(-c3cnc(C4CC4)o3)ccc2C)cc1,23.1 µM (active)
6,Cc1cccc(NS(=O)(=O)c2ccc(C3CCCCC3)cc2)n1,inactive
7,Cc1cccc(NC(=S)N=Nc2c(O)n(C)c3ccc(S(=O)(=O)N4CCOCC4)cc23)c1,inactive
8,CCOc1ncccc1C(=O)N1CCN(c2cccc(C)c2C)CC1,5.8 µM (active)
9,CCOc1cccc(/C=C/c2ccc3cccc(O)c3n2)c1OC,inactive
10,Cn1c(=O)n(C)c2cc(NS(=O)(=O)c3ccc(Br)s3)ccc21,inactive
11,Cc1ccc(-c2oc3ncnc(N)c3c2-c2ccc(C)cc2)cc1,inactive
12,COCCn1c(-c2cccc([N+](=O)[O-])c2)nc2c1c(=O)[nH]c(=O)n2Cc1ccccc1,inactive
13,COc1ccc([C@H]2CC(=O)C=C(c3ccc(OC)cc3OC)C2)cc1,16.4 µM (active)
14,COc1ccc(CN(C)C(=O)Cn2cnc3c(NCc4ccccc4)ncnc32)cc1OC,inactive
15,CCCn1nnc(NC(=S)NC(=O)Cc2ccccc2)n1,inactive
16,CCOC(=O)CSC1=C(C#N)C(c2ccc(C)o2)CC(=O)N1 (stereo not drawn),4.11 µM (active)
17,CCOc1ccc2c(c1)C(C)=CC(C)(C)N2S(=O)(=O)c1ccc(NC(C)=O)cc1,1.3 µM (active)
18,COc1ccc(-c2c(C)nn3c(N)c(C#N)cnc23)cc1OC,20.6 µM (active)
19,CC(=O)c1ccc2c(c1)CC(C)C(=O)N2C (stereo not drawn),inactive
20,CCOc1cc(Br)c(C=O)cc1OCC,6.51 µM (active)
21,CCOc1ncccc1C(=O)N1CCN(c2cc(Cl)ccc2C)CC1,8.2 µM (active)

row,Compound,Potency
1,Cc1ccc(S(=O)(=O)N(C)C[C@@H]2Oc3ccc(NC(=O)CCC(F)(F)F)cc3CC(=O)N([C@@H](C)CO)C[C@@H]2C)cc1,9.2 µM (active)
2,Cc1ccc(NC(=O)C(=O)NCC2CCCN2S(=O)(=O)c2cccs2)cc1C (stereo not drawn),inactive
3,O=c1cc(-c2ccccc2)[nH]c2ccccc12,11.6 µM (active)
4,CCOc1ccc2c(c1)C(C)=CC(C)(C)N2S(=O)(=O)c1ccc(C)cc1,3.26 µM (active)
5,COc1ccc(/C(C)=N/Nc2ncc(Cl)cc2Cl)c(O)c1,inactive
6,N#C/C(=C\c1ccc(Cl)cc1)c1nc2ccccc2o1,inactive
7,O=C(Oc1ccc(Cl)c2cccnc12)C12CC3CC(CC(C3)C1)C2,inactive
8,COC(=O)c1ccc(Oc2cc(C)nc(-n3nc(C)cc3C)n2)cc1,3.26 µM (active)
9,CCNC(=S)N/N=C(\C)c1ccc(Cl)s1,inactive
10,COc1ccc(-c2ccc(CCC(=O)O)n2-c2ccccc2OC)cc1,inactive
11,O=C(N/N=C/c1cccs1)c1cc(-c2ccncc2)nc2ccccc12,2.59 µM (active)
12,CCOc1ccc(S(=O)(=O)NCc2ccccn2)cc1NC(=O)c1ccccc1F,8.2 µM (active)
13,COc1ccc(C)cc1NS(=O)(=O)c1ccc(-c2cnc(C3CC3)o2)cc1,0.92 µM (active)
14,CCO[C@H]1OC(C(=O)NCc2nc3ccccc3[nH]2)=C[C@@H](C2CC2)[C@@H]1CCCO,18.4 µM (active)
15,Cc1c(C(=O)Oc2cccc3cccnc23)oc2ccccc12,inactive
16,CCC1=Nc2cc(C(=O)NCc3ccco3)ccc2Sc2ccc(C)cc21,1.16 µM (active)
17,CCOC(=O)C(C)Oc1cccc2c(=O)n(CC(=O)NCc3ccccc3)ccc12 (stereo not drawn),4.11 µM (active)
18,O=C(CNC(=O)c1ccco1)N=Nc1c(O)n(CCc2ccccc2)c2ccccc12,5.8 µM (active)
19,COc1cc(/C=C/c2ccc3cccc(O)c3n2)cc(OC)c1OC,18.4 µM (active)
20,CCOc1ccccc1NC(=O)Cn1nnc(C(=O)NCc2cccs2)c1N,2.59 µM (active)
21,Cc1cccc(OCCCN2C(=O)C(=O)c3cc(C)ccc32)c1,inactive

row,Compound,Potency
1,COc1ccc(CNc2nc(NCc3ccc(OC)cc3)c3ncn(C4CCCC4)c3n2)cc1,2.31 µM (active)
2,CC(=O)Nc1ccc(NS(=O)(=O)c2cc(-c3n[nH]c(=O)c4ccccc34)ccc2C)cc1,23.1 µM (active)
3,CCOc1ccc2c(c1)OC(c1ccc(OC)cc1)(C(F)(F)F)NC2=O (stereo not drawn),11.6 µM (active)
4,O=C(COc1ccccc1-c1ccccc1)N/N=C/c1cccc2ccccc12,2.06 µM (active)
5,CC1=Nc2cc(C(=O)NCC3CCCO3)ccc2Sc2ccc(C)cc21 (stereo not drawn),7.31 µM (active)
6,CN(C)NC(=S)NC(=O)C12CC3CC(CC(C3)C1)C2,inactive
7,Cc1cc(C)cc(N2CC(O)=C(c3nc4ccccc4c(=O)[nH]3)C2=N)c1,inactive
8,COc1cc2c(cc1OC)-c1cc(NC3CCCCCC3)nc(=O)n1CC2,9.2 µM (active)
9,CC[C@]1(O)C[C@@H]2CN(CCc3c([nH]c4ccccc34)[C@@](C(=O)OC)(c3cc4c(cc3OC)N(C)[C@H]3[C@@](O)(C(=O)OC)[C@H](OC(C)=O)[C@]5(CC)C=CCN6CC[C@]43[C@@H]65)C2)C1,0.0461 µM (active)
10,CC[C@]1(O)CC2CN(CCc3c([nH]c4ccccc34)[C@@](C(=O)OC)(c3cc4c(cc3OC)N(C=O)[C@H]3[C@@](O)(C(=O)OC)[C@H](OC(C)=O)[C@]5(CC)C=CCN6CC[C@]43[C@@H]65)C2)C1 (stereo partly drawn),0.0517 µM (active)
11,Cc1c(CCC(=O)N2CCC[C@H]2C(=O)O)c(=O)oc2cc3oc4c(c3cc12)CCCC4,23.1 µM (active)
12,CCOC(=O)C1C(C(=O)OC)=C(c2ccc(OC)cc2)c2ccccc2N1S(=O)(=O)C(F)(F)F (stereo not drawn),inactive
13,COc1cc(OC)cc(C(=O)NCC(=O)Nc2ccc(-c3ccccc3)cc2)c1,20.6 µM (active)
14,O=C(CSc1cccc[n+]1[O-])c1ccc(Cl)s1,inactive
15,CC1(C)N=c2ccc([N+](=O)[O-])c(N)c2=[N+]1[O-],inactive
16,O=C(CCl)Nc1cccc(S(=O)(=O)NC2=NCCC2)c1,13 µM (active)
17,COc1cc(OC)cc(-c2cc3cc4c(cc3cn2)OCO4)c1,3.66 µM (active)
18,O=C(COc1ccc(-c2ccccc2)cc1)N1CCN(S(=O)(=O)Cc2ccccc2)CC1,inactive
19,C/C(=N\N1C(=O)c2ccccc2NC1c1ccco1)c1ccccc1O (stereo not drawn),inactive
20,COC(=O)C1C(O)=C(C=Nc2ccccc2)C(=O)CC1(C)C (stereo not drawn),16.4 µM (active)
21,Cc1cccc(C)c1NS(=O)(=O)c1ccc(-c2cnc(C3CC3)o2)cc1,0.291 µM (active)
